Records with an inconclusive call do not appear. Activity calls are given as the source filed them. Calls come from the whole dose curve; as a rule, active = well fitted cell-killing curve with a large enough effect; inconclusive = small, poorly fitted or top-dose-only effect, or effect the other way; inactive = flat fitted curve, though single readings scatter.
Columns and labels:
Assay in all cases: Primary qHTS to identify gynecologic anti-cancer compounds using libraries of approved drugs and bioactive compounds (AID 1345084); note: nearly all actives have a fitted effect of over 55% in size
[1] = test system: C33A; conditions: Gynecologic cancer cell panel viability, ATPlite luminescence, 48 h; series mostly up to 57.5 µM
How it was run: (§1)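 Five-point cytotoxicity, 48 h drug exposure at 37 C, 5% CO2, on cells seeded 16 h beforehand. ATP content read by ATPlite luminescence.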

[2] = test system: CAOV3; conditions: Gynecologic cancer cell panel viability, ATPlite luminescence, 48 h; series mostly up to 57.5 µM
How it was run: as §1

[3] = test system: CASKI; conditions: Gynecologic cancer cell panel viability, ATPlite luminescence, 48 h; series mostly up to 57.5 µM
How it was run: as §1

[4] = test system: Es-2; conditions: Gynecologic cancer cell panel viability, ATPlite luminescence, 48 h; series mostly up to 57.5 µM
How it was run: as §1

[5] = test system: HeLa; conditions: Gynecologic cancer cell panel viability, ATPlite luminescence, 48 h; series mostly up to 57.5 µM
How it was run: as §1

[6] = test system: Hek293T; conditions: Gynecologic cancer cell panel viability, ATPlite luminescence, 48 h, control line for the selectivity index; series mostly up to 57.5 µM
How it was run: as §1

[7] = test system: JEG-3; conditions: Gynecologic cancer cell panel viability, ATPlite luminescence, 48 h; series mostly up to 57.5 µM
How it was run: as §1

[8] = test system: OV90; conditions: Gynecologic cancer cell panel viability, ATPlite luminescence, 48 h; series mostly up to 57.5 µM
How it was run: as §1

[9] = test system: PA-1; conditions: Gynecologic cancer cell panel viability, ATPlite luminescence, 48 h; series mostly up to 57.5 µM
How it was run: as §1

[10] = test system: SKOV3; conditions: Gynecologic cancer cell panel viability, ATPlite luminescence, 48 h; series mostly up to 57.5 µM
How it was run: as §1

[11] = test system: Tov-21-G; conditions: Gynecologic cancer cell panel viability, ATPlite luminescence, 48 h; series mostly up to 57.5 µM
How it was run: as §1

[12] = test system: Tov112D; conditions: Gynecologic cancer cell panel viability, ATPlite luminescence, 48 h; series mostly up to 57.5 µM
How it was run: as §1
% is set by controls: 0 for no effect and ±100 for the full control effect.

N#CN1CCC[C@@H](n2nc(-c3ccc(Oc4ccc(F)cc4F)cc3)c(C(N)=O)c2N)C1
inactive: Potency [1] | Potency [2] | outcome [3] | Potency [4] | Potency [5] | Potency [6] | Potency [7] | Potency [8] | Potency [9] | Potency [10] | Potency [11] | Potency [12]

CC(NC(=O)[C@H](Cc1ccccc1)NC(=O)OCc1ccccc1)C(=O)CF (stereo partly drawn)
inactive: Potency [1] | Potency [2] | outcome [3] | Potency [4] | Potency [5] | Potency [6] | Potency [7] | Potency [8] | Potency [9] | Potency [11] | Potency [12]

COC(=O)[C@H](Cc1cccc(C(=N)N)c1)[C@@H](C)NC(=O)c1ccc(-c2cc[n+]([O-])cc2)cc1
inactive: Potency [1] | Potency [2] | outcome [3] | Potency [4] | Potency [5] | Potency [6] | Potency [7] | Potency [8] | Potency [9] | Potency [10] | Potency [11] | Potency [12]

C/C(=C\CO)CC/C=C(\C)C(=O)O[C@@H]1O[C@H](CO)[C@@H](O)[C@H](O)[C@H]1O
inactive: Potency [1] | Potency [2] | outcome [3] | Potency [4] | Potency [5] | Potency [6] | Potency [7] | Potency [8] | Potency [9] | Potency [10] | Potency [11] | Potency [12]

C/C=C1/[C@H](O[C@@H]2O[C@H](CO)[C@@H](O)[C@H](O)[C@H]2O)OC=C(C(=O)OC)[C@H]1CC(=O)OCCc1ccc(OC(=O)C[C@@H]2C(C(=O)OC)=CO[C@@H](O[C@@H]3O[C@H](CO)[C@@H](O)[C@H](O)[C@H]3O)/C2=C/C)cc1
inactive: activity change, negative = cytotoxicity [1] 3.14% [at 11.6 µM] | activity change, negative = cytotoxicity [2] 14% [at 11.6 µM] | activity change, negative = cytotoxicity [3] 4.82% [at 11.6 µM] | activity change, negative = cytotoxicity [4] 6.86% [at 11.6 µM] | activity change, negative = cytotoxicity [5] 18.2% [at 11.6 µM] | activity change, negative = cytotoxicity [6] 5.22% [at 11.6 µM] | activity change, negative = cytotoxicity [7] 15.1% [at 11.6 µM] | activity change, negative = cytotoxicity [8] 7.47% [at 11.6 µM] | activity change, negative = cytotoxicity [9] 1.32% [at 11.6 µM] | activity change, negative = cytotoxicity [10] 0% [at 11.6 µM] | activity change, negative = cytotoxicity [11] 4.28% [at 11.6 µM] | activity change, negative = cytotoxicity [12] 11.9% [at 11.6 µM]

COc1c2c(c(C)c3c1C(=O)OC3)OC1(C)CC(O)C34OC(OC)(CC(O)C3(C)C1C2)OC4(C)C (stereo not drawn)
inactive: Potency [1] | Potency [2] | outcome [3] | Potency [4] | Potency [5] | Potency [6] | Potency [7] | Potency [8] | Potency [9] | Potency [11] | Potency [12]

COc1cc(/C=C/C(=O)O[C@@H]2C[C@](O)(C(=O)O)C[C@@H](O)[C@H]2O)ccc1O
inactive: Potency [1] | Potency [2] | outcome [3] | Potency [4] | Potency [5] | Potency [6] | Potency [7] | Potency [8] | Potency [9] | Potency [10] | Potency [11] | Potency [12]

COc1cc(C2Oc3c(OC)cc(CCCO)cc3C2CO)ccc1O (stereo not drawn)
inactive: Potency [1] | Potency [2] | outcome [3] | Potency [4] | Potency [5] | Potency [6] | Potency [7] | Potency [8] | Potency [9] | Potency [11] | Potency [12]

CC(CC(C)O[C@@H]1O[C@H](CO)[C@@H](O)[C@H](O)[C@H]1O)OC(=O)/C=C/c1ccc(O)cc1 (stereo partly drawn)
inactive: Potency [1] | Potency [2] | outcome [3] | Potency [4] | Potency [5] | Potency [6] | Potency [7] | Potency [8] | Potency [9] | Potency [10] | Potency [11] | Potency [12]

CC(=O)NC(Cc1c[nH]c2ccccc(=O)c12)C(=O)O (stereo not drawn)
inactive: Potency [1] | Potency [2] | outcome [3] | Potency [4] | Potency [5] | Potency [6] | Potency [7] | Potency [8] | Potency [9] | Potency [11] | Potency [12]

CC(O)C/C=C/C=C/C(=O)OC1C=C2COC(=O)C2(O)C2(C)CCCC(C)(C)C12 (stereo not drawn)
inactive: Potency [1] | Potency [2] | outcome [3] | Potency [4] | Potency [5] | Potency [6] | Potency [7] | Potency [8] | Potency [9] | Potency [10] | Potency [11] | Potency [12]

OCC(O)C(c1c[nH]c2ccccc12)c1c[nH]c2ccccc12 (stereo not drawn)
inactive: Potency [1] | Potency [2] | outcome [3] | Potency [4] | Potency [5] | Potency [6] | Potency [7] | Potency [8] | Potency [9] | Potency [11] | Potency [12]

N=C(N)c1ccc2nc(-c3cc(CC(=O)NC(CC(=O)O)C(=O)O)cc(-c4cc(S(N)(=O)=O)ccc4O)c3O)[nH]c2c1 (stereo not drawn)
inactive: Potency [1] | Potency [2] | outcome [3] | Potency [4] | Potency [5] | Potency [6] | Potency [7] | Potency [8] | Potency [9] | Potency [10] | Potency [11] | Potency [12]

COc1c2c(c(C)c3c1C(=O)OC3)OC1(C)CC(O)C34OC(O)(CCC3(C)C1C2)OC4(C)C (stereo not drawn)
inactive: Potency [1] | Potency [2] | outcome [3] | Potency [4] | Potency [5] | Potency [6] | Potency [7] | Potency [8] | Potency [9] | Potency [10] | Potency [11] | Potency [12]

— PubChem BioAssay (NCATS)
